A short description of assay [1]: ATG_M_06_CIS: Attagene CIS-FACTORIAL HepG2 Assay for M06 Transcription Factor (Internal Marker) (AID 2282950). Particulars: HepG2 Attagene CIS-FACTORIAL M06 internal marker reporter; actives raise or lower the signal. The method, boiled down:
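Fluorescence-labelled RT-PCR products from cis-promoter reporter units, cut with HpaI and resolved by capillary electrophoresis, give the signal. Cells are human HepG2, dosed for 24 h. Serves as background control, fitted relative to DMSO.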

Assay [2] addresses Hypoxia-inducible factor 1-alpha (Homo sapiens) (UniProt Q16665). The assay can be described thus: ATG_HIF1a_CIS: Attagene CIS-FACTORIAL HepG2 Assay for human Hypoxia Inducible Factor 1 (HIF1A) (AID 2282951). The note with it: HepG2 Attagene cis-factorial HIF1a reporter transcription; actives raise or lower the signal. The method, boiled down: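 RT-PCR/capillary electrophoresis fluorescence readout of reporter transcripts from endogenous-TF-driven cis elements in transfected HepG2 cells, 24 h exposure; activity fitted in both directions against DMSO controls.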

Assay [3] concerns the target Hepatocyte nuclear factor 6 (Homo sapiens) (UniProt Q9UBC0). The assay can be described thus: ATG_HNF6_CIS: Attagene CIS-FACTORIAL HepG2 Assay for human Hepatocyte Nuclear Factor 6 (HNF6) (AID 2282952). Particulars: HepG2 Attagene cis-factorial HNF6 reporter transcription; actives raise or lower the signal. The essentials:
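HepG2 cells transiently transfected with cis-element-driven multiple reporter transcription units, dosed 24 h; reporter mRNA quantified by RT-PCR, FAM primer extension, HpaI digestion and capillary electrophoresis; bidirectional fit versus DMSO baseline.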

Assay [4] addresses Heat shock factor protein 1 (Homo sapiens) (UniProt Q00613). The assay can be described thus: ATG_HSE_CIS: Attagene CIS-FACTORIAL HepG2 Assay for human Heat Shock Transcription Factor 1 (HSE) (AID 2282953). Particulars: HepG2 HSE cis-reporter, Attagene RNA transcription; actives raise or lower the signal. The method, boiled down:
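After a 24 h incubation with test chemical, transfected HepG2 cells were harvested for RNA; reporter transcripts were measured by RT-PCR and capillary electrophoresis. Values reflect gain or loss of signal relative to DMSO.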

The nature of assay [5]: ATG_MRE_CIS: Attagene CIS-FACTORIAL HepG2 Assay for human Metal Responsive Element (MRE) (AID 2282954). The note with it: HepG2 MRE cis-reporter transcription, Attagene multiplex; actives raise or lower the signal. The method, boiled down:
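After a 24 h chemical exposure, transiently transfected HepG2 cells yield RNA whose reporter sequences are amplified, FAM-labelled and sized by capillary electrophoresis. Curves are fitted bidirectionally relative to DMSO.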

A short description of assay [6]: ATG_PBREM_CIS: Attagene CIS-FACTORIAL HepG2 Assay for human Phenobarbital-responsive Enhancer Module (PBREM) (AID 2282955). The note with it: HepG2 PBREM cis-reporter, Attagene multiplexed transcription; actives raise or lower the signal. The essentials: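 Reporter mRNA read by RT-PCR, 6-FAM primer extension, HpaI digestion and capillary electrophoresis. Transfected HepG2 cells, 24 h compound exposure. Gain or loss of signal fitted bidirectionally relative to DMSO baseline.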

Assay [7] concerns the target Paired box protein Pax-6 (Homo sapiens) (UniProt P26367). The assay can be described thus: ATG_Pax6_CIS: Attagene CIS-FACTORIAL HepG2 Assay for human Paired Box 6 (PAX6) (AID 2282956). The note with it: HepG2 CIS-FACTORIAL PAX6 reporter transcription, RNA readout; actives raise or lower the signal. The method, boiled down: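 Transient MRTU transfection of HepG2 → compound exposure 24 h → TriZol RNA, oligo(dT) RT → PCR, 6-FAM primer extension, HpaI cut → capillary electrophoresis; activity fitted both directions against DMSO.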

Assay [8] is described as follows: ATG_PPRE_CIS: Attagene CIS-FACTORIAL HepG2 Assay for human Peroxisome Proliferator-activated Response Element (PPRE) (AID 2282958). Particulars: HepG2 PPRE cis-element reporter, Attagene transcription factor profiling; actives raise or lower the signal. The essentials: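 Read-out: fluorescent reporter mRNA fragments resolved by capillary electrophoresis after RT-PCR. HepG2 cells carried transiently transfected PPRE-driven cis reporter constructs and were dosed for 24 h; gain or loss of signal fitted relative to DMSO.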

The nature of assay [9]: ATG_RORE_CIS: Attagene CIS-FACTORIAL HepG2 Assay for human RAR-related Orphan Receptor Element (RORE) (AID 2282959). Particulars: HepG2 Attagene cis-factorial RORE reporter, mRNA; actives raise or lower the signal. The method, boiled down:
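Readout: fluorescent reporter mRNA by RT-PCR plus capillary electrophoresis, 24 h after dosing transfected HepG2 cells. Endogenous transcription factor activity on a cis promoter element is measured. Gain or loss of signal fitted against DMSO.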

Assay [10] can be described thus: ATG_Sox_CIS: Attagene CIS-FACTORIAL HepG2 Assay for human SRY-box transcription factor (SOX) (AID 2282960). Particulars: HepG2 Attagene cis-factorial SOX reporter, mRNA; actives raise or lower the signal. The method, boiled down:
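Read-out: fluorescent RT-PCR products of SOX1-linked reporter transcripts resolved by capillary electrophoresis, fitted bidirectionally against DMSO. Transiently transfected HepG2 cells, 24 h after chemical exposure, endogenous transcription factor activity.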

The target of assay [11] is Transcription factor Sp1 (Homo sapiens) (UniProt P08047). The assay can be described thus: ATG_Sp1_CIS: Attagene CIS-FACTORIAL HepG2 Assay for human Specificity Protein 1 (Sp1) (AID 2282961). Particulars: HepG2 Sp1 cis-reporter transcription, actives raise or lower the signal. The essentials: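 Read-out: fluorescence of 6-FAM-labeled, HpaI-digested RT-PCR products separated by capillary electrophoresis. HepG2 cells carried transfected cis-element reporter units and were exposed to chemicals for 24 h; gain or loss of signal fitted relative to DMSO.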

Assay [12] in a line: ATG_SREBP_CIS: Attagene CIS-FACTORIAL HepG2 Assay for human Sterol Regulatory Element Binding (SREBP) (AID 2282962). The note with it: HepG2 Attagene cis-factorial SREBP reporter, mRNA; actives raise or lower the signal. The method, boiled down: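 Transfected HepG2 (cis-regulated reporter library, endogenous TFs) → compound 24 h → total RNA → oligo(dT) RT → reporter-specific PCR → FAM primer extension, HpaI cut → CE fluorescence. Fit bidirectional vs DMSO.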

Assay [13] deals with Signal transducer and activator of transcription 3 (Homo sapiens) (UniProt P40763). The experiment in a line: ATG_STAT3_CIS: Attagene CIS-FACTORIAL HepG2 Assay for human Signal Transducer and Activator of Transcription 3 (STAT3) (AID 2282963). Particulars: HepG2, Attagene cis-factorial STAT3 reporter transcription; actives raise or lower the signal. The essentials: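 After a 24 h compound incubation, total RNA from MRTU-transfected HepG2 cells was converted to cDNA and reporter sequences PCR-amplified, labelled and profiled by capillary electrophoresis. Gain and loss of signal were referenced to DMSO.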

Assay [14] in a line: ATG_TA_CIS: Attagene CIS-FACTORIAL HepG2 Assay for human TA Basal Promoter (AID 2282964). Particulars: HepG2 Attagene CIS-factorial TA basal promoter reporter; actives raise or lower the signal. The essentials: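 Multiplexed mRNA reporter assay, HepG2, 24 h. Reporter cDNA amplified, 6-FAM primer-extended, HpaI-cut, CE-sized; DMSO = negative control and baseline.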
Assay [15] is described as follows: ATG_TAL_CIS: Attagene CIS-FACTORIAL HepG2 Assay for human TAL Basal Promoter (AID 2282966).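 Note: background control endpoint measuring basal TAL promoter reporter mRNA not a specific factor.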 Particulars: HepG2 Attagene cis-factorial TAL promoter reporter; actives raise or lower the signal. The method, boiled down:
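HepG2 cells were transiently transfected with promoter-driven multiplexed reporter units and dosed for 24 h. Reporter mRNA was measured by RT-PCR with capillary electrophoresis fluorescence; bidirectional fits used DMSO as baseline, serving as a background control.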

The nature of assay [16]: ATG_TGFb_CIS: Attagene CIS-FACTORIAL HepG2 Assay for human Transforming Growth Factor (TGF) (AID 2282967). Particulars: HepG2 Attagene CIS TGFb reporter, mRNA transcription; actives raise or lower the signal. The method, boiled down:
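Transcript-level reporter readout: HepG2 transfectants, 24 h exposure, RNA to cDNA, reporter-specific PCR, fluorescent primer extension, capillary sizing against ROX standards. Gain- or loss-of-signal relative to DMSO.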

A short description of assay [17]: ATG_VDRE_CIS: Attagene CIS-FACTORIAL HepG2 Assay for human Vitamin D Receptor Element (VDRE) (AID 2282968). Particulars: HepG2 VDRE cis-reporter transcription, actives raise or lower the signal. The method, boiled down:
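In transiently transfected HepG2 liver cells, gain or loss of reporter mRNA after 24 h exposure is scored relative to DMSO, using fluorescence detection by capillary electrophoresis of RT-PCR products.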

Assay [18] is described as follows: ATG_TCF_b_cat_CIS: Attagene CIS-FACTORIAL HepG2 Assay for human T-Cell-Factor with beta-catenin (TCF/b-cat) (AID 2282965). Particulars: HepG2 TCF/beta-catenin cis-reporter transcription, actives raise or lower the signal. The method, boiled down: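 Measured: reporter mRNA in HepG2 transiently transfected with cis-promoter reporter units, 24 h after chemical addition. Fitting was bidirectional, DMSO as negative control.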

Assay [19] in a line: ATG_PXRE_CIS: Attagene CIS-FACTORIAL HepG2 Assay for human Pregnane X Receptor Element (PXRE) (AID 2282957). The note with it: HepG2 Attagene CIS-FACTORIAL PXRE reporter, mRNA; actives raise or lower the signal. The method, boiled down: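 HepG2 cells transiently transfected with cis-regulated multiple reporter transcription units; endogenous factor activity measured as reporter mRNA 24 h after dosing. RT-PCR, fluorescent primer extension, HpaI digestion, capillary electrophoresis; bidirectional fit versus DMSO baseline.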

Calls of active or inactive are those of the source. Rule for the calls: active = hit-call score of the fitted dose curve at least 0.9, where 1 is the maximum; inactive = score below 0.9.

We go through six compounds from PubChem BioAssay (EPA / NIEHS).

Heat shock factor protein 1 (Homo sapiens), sequence (Q00613 whole entry, looked up): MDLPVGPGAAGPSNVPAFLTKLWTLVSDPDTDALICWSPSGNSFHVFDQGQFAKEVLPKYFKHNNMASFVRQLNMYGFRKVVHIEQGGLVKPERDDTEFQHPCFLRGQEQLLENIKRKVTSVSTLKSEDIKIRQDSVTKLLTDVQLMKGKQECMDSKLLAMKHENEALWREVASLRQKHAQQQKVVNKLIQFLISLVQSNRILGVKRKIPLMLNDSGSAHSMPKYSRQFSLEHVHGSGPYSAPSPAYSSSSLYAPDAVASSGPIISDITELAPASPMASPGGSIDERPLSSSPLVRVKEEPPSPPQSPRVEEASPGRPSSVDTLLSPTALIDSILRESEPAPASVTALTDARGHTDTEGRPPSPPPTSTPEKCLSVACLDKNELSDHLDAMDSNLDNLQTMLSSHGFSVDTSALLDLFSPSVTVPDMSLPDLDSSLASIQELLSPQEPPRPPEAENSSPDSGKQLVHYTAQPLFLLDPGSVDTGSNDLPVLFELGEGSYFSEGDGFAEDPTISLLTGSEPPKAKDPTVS
Hypoxia-inducible factor 1-alpha (Homo sapiens), sequence (Q16665 whole entry, looked up): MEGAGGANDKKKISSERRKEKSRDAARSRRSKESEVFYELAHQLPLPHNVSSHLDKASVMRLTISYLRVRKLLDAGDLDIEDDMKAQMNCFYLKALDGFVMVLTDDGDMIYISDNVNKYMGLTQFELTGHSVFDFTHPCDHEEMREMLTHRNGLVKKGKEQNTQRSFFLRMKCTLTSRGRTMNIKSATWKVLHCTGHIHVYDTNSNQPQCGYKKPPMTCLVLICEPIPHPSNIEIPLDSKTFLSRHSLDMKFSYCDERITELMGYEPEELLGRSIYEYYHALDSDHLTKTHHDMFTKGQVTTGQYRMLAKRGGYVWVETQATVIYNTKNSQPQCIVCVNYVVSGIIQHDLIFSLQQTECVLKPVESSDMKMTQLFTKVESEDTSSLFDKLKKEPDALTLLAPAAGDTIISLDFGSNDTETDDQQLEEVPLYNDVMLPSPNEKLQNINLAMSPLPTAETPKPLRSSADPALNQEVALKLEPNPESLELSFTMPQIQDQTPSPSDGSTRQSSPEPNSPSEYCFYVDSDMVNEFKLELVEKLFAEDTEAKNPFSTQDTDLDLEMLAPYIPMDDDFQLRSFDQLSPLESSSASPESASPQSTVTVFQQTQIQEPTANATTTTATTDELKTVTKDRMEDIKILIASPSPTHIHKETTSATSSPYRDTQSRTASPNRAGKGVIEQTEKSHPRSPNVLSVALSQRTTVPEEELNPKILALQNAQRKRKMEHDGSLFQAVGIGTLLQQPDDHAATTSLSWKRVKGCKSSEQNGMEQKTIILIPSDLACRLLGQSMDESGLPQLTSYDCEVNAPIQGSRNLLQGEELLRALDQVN
Signal transducer and activator of transcription 3 (Homo sapiens), sequence (P40763 whole entry, looked up): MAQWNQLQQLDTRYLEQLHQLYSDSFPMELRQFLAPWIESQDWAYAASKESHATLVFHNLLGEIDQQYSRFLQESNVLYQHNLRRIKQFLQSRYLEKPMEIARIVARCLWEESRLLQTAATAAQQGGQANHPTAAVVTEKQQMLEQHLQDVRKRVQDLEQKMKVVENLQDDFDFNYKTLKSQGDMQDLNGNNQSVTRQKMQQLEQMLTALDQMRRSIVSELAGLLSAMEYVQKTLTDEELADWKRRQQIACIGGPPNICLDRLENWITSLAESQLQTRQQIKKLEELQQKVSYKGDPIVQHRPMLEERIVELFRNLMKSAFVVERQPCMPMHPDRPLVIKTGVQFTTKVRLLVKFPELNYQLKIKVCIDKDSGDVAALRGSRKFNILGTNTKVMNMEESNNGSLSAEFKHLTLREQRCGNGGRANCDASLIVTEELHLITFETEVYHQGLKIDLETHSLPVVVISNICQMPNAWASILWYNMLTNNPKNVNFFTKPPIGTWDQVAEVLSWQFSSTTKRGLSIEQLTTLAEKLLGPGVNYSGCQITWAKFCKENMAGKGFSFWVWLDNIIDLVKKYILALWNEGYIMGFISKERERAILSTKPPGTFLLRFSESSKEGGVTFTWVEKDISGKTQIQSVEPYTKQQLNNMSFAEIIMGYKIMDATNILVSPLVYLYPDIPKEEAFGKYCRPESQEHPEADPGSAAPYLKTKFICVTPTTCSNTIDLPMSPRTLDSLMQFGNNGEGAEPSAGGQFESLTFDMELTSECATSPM
Transcription factor Sp1 (Homo sapiens), sequence (P08047 whole entry, looked up): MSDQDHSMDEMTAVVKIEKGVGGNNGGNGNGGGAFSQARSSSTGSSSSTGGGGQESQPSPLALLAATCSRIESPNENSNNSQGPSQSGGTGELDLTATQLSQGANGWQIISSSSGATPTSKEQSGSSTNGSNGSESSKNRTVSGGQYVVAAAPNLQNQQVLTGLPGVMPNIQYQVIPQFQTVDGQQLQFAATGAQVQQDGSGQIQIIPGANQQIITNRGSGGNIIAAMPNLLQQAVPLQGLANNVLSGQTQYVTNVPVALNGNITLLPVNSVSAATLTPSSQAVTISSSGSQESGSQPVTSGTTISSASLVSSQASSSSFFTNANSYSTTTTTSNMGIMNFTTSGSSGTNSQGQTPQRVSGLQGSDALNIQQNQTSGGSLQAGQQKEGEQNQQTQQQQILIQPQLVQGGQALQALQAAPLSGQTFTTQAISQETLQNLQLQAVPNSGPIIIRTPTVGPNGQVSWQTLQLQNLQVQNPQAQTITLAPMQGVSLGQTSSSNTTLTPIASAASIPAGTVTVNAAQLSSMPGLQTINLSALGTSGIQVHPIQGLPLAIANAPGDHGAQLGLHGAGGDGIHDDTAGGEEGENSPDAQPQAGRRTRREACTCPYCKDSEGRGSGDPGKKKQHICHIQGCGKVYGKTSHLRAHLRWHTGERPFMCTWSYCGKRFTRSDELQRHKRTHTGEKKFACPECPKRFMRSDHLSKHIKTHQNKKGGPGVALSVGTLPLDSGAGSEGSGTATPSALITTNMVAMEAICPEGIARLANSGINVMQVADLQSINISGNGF
Paired box protein Pax-6 (Homo sapiens), sequence (P26367 whole entry, looked up): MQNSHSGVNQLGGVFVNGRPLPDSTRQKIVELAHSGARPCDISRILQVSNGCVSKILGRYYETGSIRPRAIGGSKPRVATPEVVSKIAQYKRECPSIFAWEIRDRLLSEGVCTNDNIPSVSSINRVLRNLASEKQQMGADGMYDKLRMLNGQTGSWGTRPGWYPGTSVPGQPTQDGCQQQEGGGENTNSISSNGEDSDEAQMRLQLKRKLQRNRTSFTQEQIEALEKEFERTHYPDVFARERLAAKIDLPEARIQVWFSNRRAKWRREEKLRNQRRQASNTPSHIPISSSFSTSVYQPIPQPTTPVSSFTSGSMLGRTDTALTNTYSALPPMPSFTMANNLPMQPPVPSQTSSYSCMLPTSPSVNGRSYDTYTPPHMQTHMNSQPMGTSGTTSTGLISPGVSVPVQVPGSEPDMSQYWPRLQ
Hepatocyte nuclear factor 6 (Homo sapiens), sequence (Q9UBC0 whole entry, looked up): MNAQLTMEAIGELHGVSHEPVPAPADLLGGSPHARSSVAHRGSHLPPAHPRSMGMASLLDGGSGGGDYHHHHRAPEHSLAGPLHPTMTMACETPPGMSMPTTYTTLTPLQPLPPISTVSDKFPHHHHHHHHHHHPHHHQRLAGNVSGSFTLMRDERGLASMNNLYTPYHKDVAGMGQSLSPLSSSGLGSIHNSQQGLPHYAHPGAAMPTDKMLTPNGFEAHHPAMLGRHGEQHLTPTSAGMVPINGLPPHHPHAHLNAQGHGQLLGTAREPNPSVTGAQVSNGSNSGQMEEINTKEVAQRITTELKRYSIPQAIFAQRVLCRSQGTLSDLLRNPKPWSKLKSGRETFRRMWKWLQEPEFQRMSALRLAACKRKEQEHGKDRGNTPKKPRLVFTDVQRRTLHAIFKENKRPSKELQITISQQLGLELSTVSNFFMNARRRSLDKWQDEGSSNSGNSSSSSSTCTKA

Consider `c1cc[c]([Sb]([c]2ccccc2)[c]2ccccc2)cc1`, for which the outcome in assay [1], in [2], in assay [3], in assay [4], in assay [5] and in assay [6] was inactive. The outcome in [7], in [8], in assay [9], in assay [10], in assay [11] and in assay [12] was inactive. In addition, the compound was called inactive in assay [13], in [14], in assay [15] and in [17]. Besides, the AC50 in [16] is 41.1 µM (active).

On to `O=S1(=O)OC(c2cc(Br)c(O)c(Br)c2)(c2cc(Br)c(O)c(Br)c2)c2ccccc21`, for which the compound was called inactive in assay [1], in assay [2], in [3], in assay [4], in assay [5] and in [6]. In addition, the result in assay [7], in assay [10], in [11], in [12], in [13] and in assay [14] was inactive. Also, the call in [15], in assay [16] and in assay [17] was inactive. Further, the AC50 in assay [8] was 57.4 µM (active); in assay [9] it was 93 µM (active); in assay [18], 121 µM (active).

Turning to `O=NN1CCCCCCC1`, the result in assay [1], in assay [2], in [3], in assay [4], in assay [5] and in assay [6] was inactive. Also, the compound was classed as inactive in assay [7], in [10], in assay [11], in assay [12], in assay [13] and in assay [14]. Further, the compound was called inactive in assay [18], in [15] and in assay [16]. The AC50 in [19] is 47.4 µM (active).

Consider `O=[N+]([O-])c1cc([As](=O)(O)O)ccc1O`, for which the call in assay [2], in assay [3], in assay [4], in assay [5], in assay [7] and in assay [19] was inactive. The result in [8], in [9], in assay [10], in assay [11], in assay [12] and in assay [13] was inactive. Also, the compound was classed as inactive in [14], in assay [18], in assay [15], in assay [16] and in [17].

Take `O=[N+]([O-])c1c2ccccc2cc2ccccc12`: the outcome in [1], in [2], in [3], in [4], in [5] and in assay [6] was inactive. Moreover, the outcome in assay [7], in assay [9], in [10], in [11], in [13] and in assay [14] was inactive. Also, the outcome in assay [18], in assay [15], in assay [16] and in assay [17] was inactive.

For the compound `Clc1ccc(C(Cl)(Cl)Cl)cn1`, the result in assay [1], in [2], in assay [3], in [4], in assay [5] and in [7] was inactive. Moreover, the compound was classed as inactive in assay [8], in assay [9], in [10], in assay [11], in assay [12] and in assay [13]. Moreover, the result in [14], in assay [18], in assay [15], in [16] and in [17] was inactive. For the same compound, the AC50 in assay [19] is 14.1 µM (active).

Usually AC50 stands for the concentration at which the activity in the assay is half-maximal.
